Assay results published in publication PMC7862700, “An all-to-all approach to the identification of sequence-specific readers for epigenetic DNA modifications on cytosine”.

Assays:
Test in all cases: DAPPL (digital affinity profiling via proximity ligation, sequencing); 10 mM Tris-HCl pH 7.5, 50 mM NaCl, 1 mM DTT, 4% glycerol, room temperature, 30 min; GST-TFs on glutathione beads, 16-mer random dsDNA library, 0.1% formaldehyde crosslink after washing; high values mean tight binding
Conditions in all cases: protein: recombinant; tags: N-terminal GST; dsDNA, one strand shown
ERF = molecular target: T1, ERF (Homo sapiens, UniProt P50548 1-548)
T1 sequence: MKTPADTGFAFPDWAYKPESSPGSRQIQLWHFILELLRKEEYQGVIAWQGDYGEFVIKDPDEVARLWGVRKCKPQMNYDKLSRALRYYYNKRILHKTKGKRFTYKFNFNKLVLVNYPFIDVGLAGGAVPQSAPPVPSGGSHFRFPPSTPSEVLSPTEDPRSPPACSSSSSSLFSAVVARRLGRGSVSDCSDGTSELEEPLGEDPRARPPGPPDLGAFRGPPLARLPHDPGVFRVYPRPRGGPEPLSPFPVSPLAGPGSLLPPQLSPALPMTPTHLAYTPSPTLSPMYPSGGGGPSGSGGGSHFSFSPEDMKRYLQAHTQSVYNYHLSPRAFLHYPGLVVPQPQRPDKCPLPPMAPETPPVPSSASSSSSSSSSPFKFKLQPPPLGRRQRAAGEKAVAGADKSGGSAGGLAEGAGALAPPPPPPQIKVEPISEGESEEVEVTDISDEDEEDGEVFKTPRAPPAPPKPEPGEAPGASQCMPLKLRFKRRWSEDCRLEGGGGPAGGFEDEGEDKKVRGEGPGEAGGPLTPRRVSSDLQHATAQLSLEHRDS
Outline: (§1)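 Sequencing on an Illumina NextSeq500 followed washing, crosslinking with 0.1% formaldehyde, proximity ligation (BsaI/T4 ligase, 1 h, 37 °C) and PCR amplification of pools that had been incubated for 30 min at room temperature with 200 nmole of a random double-stranded 16-mer DNA library in Tris/NaCl/DTT/glycerol buffer. Each pool held DNA-barcoded human transcription factors, expressed in yeast as GST fusions and captured on glutathione beads, plus a tag-only sample. Binding signal is a hexamer's read frequency for a factor divided by its frequency in the tag-only sample.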

ETV3L = molecular target: T2, ETV3L (Homo sapiens, UniProt Q6ZN32 1-361)
T2 sequence: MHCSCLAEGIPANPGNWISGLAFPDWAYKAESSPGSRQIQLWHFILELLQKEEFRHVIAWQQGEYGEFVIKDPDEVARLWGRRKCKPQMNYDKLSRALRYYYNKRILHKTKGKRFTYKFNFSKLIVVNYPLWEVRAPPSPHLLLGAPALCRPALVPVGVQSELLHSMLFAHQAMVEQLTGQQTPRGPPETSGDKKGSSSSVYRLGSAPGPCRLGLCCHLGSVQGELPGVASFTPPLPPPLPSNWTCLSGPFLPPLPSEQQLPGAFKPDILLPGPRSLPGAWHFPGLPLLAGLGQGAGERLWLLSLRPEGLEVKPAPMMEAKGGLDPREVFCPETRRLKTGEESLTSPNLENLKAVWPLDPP
Outline: as §1

ETS2 = molecular target: T3, ETS2 (Homo sapiens, UniProt P15036 1-469)
T3 sequence: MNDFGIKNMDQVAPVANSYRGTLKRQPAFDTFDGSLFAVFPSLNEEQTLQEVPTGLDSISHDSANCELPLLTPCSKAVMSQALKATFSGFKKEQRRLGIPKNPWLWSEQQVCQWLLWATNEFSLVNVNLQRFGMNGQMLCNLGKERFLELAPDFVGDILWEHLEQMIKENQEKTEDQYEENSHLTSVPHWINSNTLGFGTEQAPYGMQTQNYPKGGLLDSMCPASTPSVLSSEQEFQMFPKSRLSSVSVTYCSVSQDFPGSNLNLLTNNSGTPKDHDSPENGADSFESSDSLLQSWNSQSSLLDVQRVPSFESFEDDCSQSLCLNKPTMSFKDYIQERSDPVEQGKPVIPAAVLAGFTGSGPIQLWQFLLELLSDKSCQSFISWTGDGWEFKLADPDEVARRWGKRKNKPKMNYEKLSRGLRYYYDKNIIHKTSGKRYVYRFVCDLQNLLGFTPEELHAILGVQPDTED
Outline: as §1

SPDEF = molecular target: T4, SPDEF (Homo sapiens, UniProt O95238 1-335)
T4 sequence: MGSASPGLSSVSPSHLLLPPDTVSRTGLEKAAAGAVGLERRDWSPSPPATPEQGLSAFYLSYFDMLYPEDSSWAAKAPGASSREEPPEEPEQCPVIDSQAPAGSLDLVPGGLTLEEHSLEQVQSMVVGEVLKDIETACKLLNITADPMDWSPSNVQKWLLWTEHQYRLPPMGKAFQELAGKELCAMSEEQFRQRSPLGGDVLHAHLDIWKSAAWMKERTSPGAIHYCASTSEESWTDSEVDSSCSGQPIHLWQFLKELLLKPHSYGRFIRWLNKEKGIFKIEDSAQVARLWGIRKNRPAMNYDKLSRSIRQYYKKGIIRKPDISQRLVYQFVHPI
Outline: as §1

ETV7 = molecular target: T5, ETV7 (Homo sapiens, UniProt Q9Y603 1-341)
T5 sequence: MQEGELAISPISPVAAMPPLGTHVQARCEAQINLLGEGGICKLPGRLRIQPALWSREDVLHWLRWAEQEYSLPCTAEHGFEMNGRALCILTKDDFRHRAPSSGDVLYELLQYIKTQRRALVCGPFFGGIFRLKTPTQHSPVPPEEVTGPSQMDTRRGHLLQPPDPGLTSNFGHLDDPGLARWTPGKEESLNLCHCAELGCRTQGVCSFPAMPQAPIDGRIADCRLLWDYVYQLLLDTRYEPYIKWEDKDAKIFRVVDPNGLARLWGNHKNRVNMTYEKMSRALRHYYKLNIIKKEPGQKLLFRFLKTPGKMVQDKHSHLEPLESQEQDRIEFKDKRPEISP
Outline: as §1

ELF5 = molecular target: T6, ELF5 (Homo sapiens, UniProt Q9UKW6-2 1-255)
T6 sequence: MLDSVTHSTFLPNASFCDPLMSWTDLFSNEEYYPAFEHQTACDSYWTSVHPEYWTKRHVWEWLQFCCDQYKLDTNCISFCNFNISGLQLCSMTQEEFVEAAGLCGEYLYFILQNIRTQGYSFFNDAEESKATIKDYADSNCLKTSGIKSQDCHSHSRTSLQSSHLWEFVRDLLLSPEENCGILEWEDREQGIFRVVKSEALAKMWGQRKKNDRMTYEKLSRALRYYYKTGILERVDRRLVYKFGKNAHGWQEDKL
Outline: as §1

ETV3 = molecular target: T7, ETV3 (Homo sapiens, UniProt P41162-2 1-143)
T7 sequence: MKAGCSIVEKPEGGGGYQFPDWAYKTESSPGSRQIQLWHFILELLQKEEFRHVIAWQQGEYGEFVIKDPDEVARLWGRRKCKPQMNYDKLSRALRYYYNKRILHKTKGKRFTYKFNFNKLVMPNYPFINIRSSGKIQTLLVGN
Outline: as §1

ETV6 = ETV6 (Homo sapiens, UniProt P41212 1-452)
ETV6, sequence (P41212 whole entry): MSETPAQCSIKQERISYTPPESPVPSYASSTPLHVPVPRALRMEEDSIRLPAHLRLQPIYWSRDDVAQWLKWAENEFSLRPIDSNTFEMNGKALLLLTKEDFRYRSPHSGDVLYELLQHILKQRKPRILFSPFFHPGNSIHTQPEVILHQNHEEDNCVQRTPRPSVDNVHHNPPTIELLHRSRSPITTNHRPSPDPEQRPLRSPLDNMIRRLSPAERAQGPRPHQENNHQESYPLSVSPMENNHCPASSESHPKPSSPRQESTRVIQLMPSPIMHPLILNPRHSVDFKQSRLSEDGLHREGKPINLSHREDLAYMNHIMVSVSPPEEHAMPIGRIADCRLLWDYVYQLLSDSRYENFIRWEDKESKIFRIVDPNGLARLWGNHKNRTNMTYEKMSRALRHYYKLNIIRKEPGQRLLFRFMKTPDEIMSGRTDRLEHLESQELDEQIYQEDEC
Outline: as §1

Row | Sequence | binding signal (ERF) | binding signal (ETV3L) | binding signal (ETS2) | binding signal (SPDEF) | binding signal (ETV7) | binding signal (ELF5) | binding signal (ETV3) | binding signal (ETV6)
1 | ACATCC | 2.41 fold enrichment (6-mer frequency, TF over GST control) | 2.46 fold enrichment (6-mer frequency, TF over GST control) | 2.68 fold enrichment (6-mer frequency, TF over GST control) | 5.32 fold enrichment (6-mer frequency, TF over GST control) | 2.28 fold enrichment (6-mer frequency, TF over GST control) | 3.25 fold enrichment (6-mer frequency, TF over GST control) | 2.88 fold enrichment (6-mer frequency, TF over GST control) | 2.49 fold enrichment (6-mer frequency, TF over GST control)
2 | ATAATC | 1.2 fold enrichment (6-mer frequency, TF over GST control) | 1.16 fold enrichment (6-mer frequency, TF over GST control) | 1.16 fold enrichment (6-mer frequency, TF over GST control) | 1.17 fold enrichment (6-mer frequency, TF over GST control) | 1.14 fold enrichment (6-mer frequency, TF over GST control) | 1.13 fold enrichment (6-mer frequency, TF over GST control) | 1.15 fold enrichment (6-mer frequency, TF over GST control) | 1.19 fold enrichment (6-mer frequency, TF over GST control)
3 | CTTTGG | 1.19 fold enrichment (6-mer frequency, TF over GST control) | 1.18 fold enrichment (6-mer frequency, TF over GST control) | 1.13 fold enrichment (6-mer frequency, TF over GST control) | 1.09 fold enrichment (6-mer frequency, TF over GST control) | 1.26 fold enrichment (6-mer frequency, TF over GST control) | 1.09 fold enrichment (6-mer frequency, TF over GST control) | 1.22 fold enrichment (6-mer frequency, TF over GST control) | 1.14 fold enrichment (6-mer frequency, TF over GST control)
4 | CTCCTT | 1.86 fold enrichment (6-mer frequency, TF over GST control) | 1.76 fold enrichment (6-mer frequency, TF over GST control) | 1.76 fold enrichment (6-mer frequency, TF over GST control) | 1.64 fold enrichment (6-mer frequency, TF over GST control) | 1.75 fold enrichment (6-mer frequency, TF over GST control) | 1.89 fold enrichment (6-mer frequency, TF over GST control) | 1.95 fold enrichment (6-mer frequency, TF over GST control) | 1.76 fold enrichment (6-mer frequency, TF over GST control)
5 | TATCGA | 1.38 fold enrichment (6-mer frequency, TF over GST control) | 1.41 fold enrichment (6-mer frequency, TF over GST control) | 1.44 fold enrichment (6-mer frequency, TF over GST control) | 1.34 fold enrichment (6-mer frequency, TF over GST control) | 1.32 fold enrichment (6-mer frequency, TF over GST control) | 1.18 fold enrichment (6-mer frequency, TF over GST control) | 1.25 fold enrichment (6-mer frequency, TF over GST control) | 1.35 fold enrichment (6-mer frequency, TF over GST control)
6 | TGTGCT | 1.19 fold enrichment (6-mer frequency, TF over GST control) | 1.12 fold enrichment (6-mer frequency, TF over GST control) | 1.12 fold enrichment (6-mer frequency, TF over GST control) | 1.31 fold enrichment (6-mer frequency, TF over GST control) | 1.18 fold enrichment (6-mer frequency, TF over GST control) | 1.15 fold enrichment (6-mer frequency, TF over GST control) | 1.18 fold enrichment (6-mer frequency, TF over GST control) | 1.22 fold enrichment (6-mer frequency, TF over GST control)
7 | CAAATA | 1.23 fold enrichment (6-mer frequency, TF over GST control) | 1.1 fold enrichment (6-mer frequency, TF over GST control) | 1.14 fold enrichment (6-mer frequency, TF over GST control) | 1.09 fold enrichment (6-mer frequency, TF over GST control) | 1.16 fold enrichment (6-mer frequency, TF over GST control) | 1.06 fold enrichment (6-mer frequency, TF over GST control) | 1.1 fold enrichment (6-mer frequency, TF over GST control) | 1.07 fold enrichment (6-mer frequency, TF over GST control)
